Assay results published in PubChem BioAssay (EPA / NIEHS).
Inconclusive results are not listed. The source made the active and inactive calls. Rule for the calls: active = hit-call score of the fitted dose curve at least 0.9, where 1 is the maximum; inconclusive = response in the unintended direction; inactive = score below 0.9.

Each molecule was assayed against human Raf-1 Proto-Oncogene, serine/threonine Kinase (RAF1), RAF1 (gene 5894) (UniProt P04049) (assay: NVS_ENZ_hRAF1: NovaScreen (NVS) Enzymatic Assay for human Raf-1 Proto-Oncogene, serine/threonine Kinase (RAF1) (AID 2283216)).
Description: NVS_ENZ_hRAF1 is a biochemical, single-readout assay that uses extracted gene-proteins in a cell-free assay. Measurements were taken 1 hour after chemical dosing in a 384-well plate.NVS_ENZ_hRAF1 is one of one assay component(s) measured or calculated from the NVS_ENZ_hRAF1 assay. It is designed to make measurements of enzyme activity, a form of enzyme reporter, as detected with fluorescence intensity signals by Fluorescence and electrophoretic mobility shift technology.Data from the assay component NVS_ENZ_hRAF1 was analyzed into 1 assay endpoint. This assay endpoint, NVS_ENZ_hRAF1, was analyzed in the positive analysis fitting direction relative to DMSO as the negative control and baseline of activity. Using a type of enzyme reporter, loss-of-signal activity can be used to understand changes in the enzymatic activity as they relate to the gene RAF1. Furthermore, this assay endpoint can be referred to as a primary readout, because this assay has produced multiple assay endpoints where this one serves a enzymatic activity function. To generalize the intended target to other relatable targets, this assay endpoint is annotated to the kinase intended target family, where the subfamily is serine/threonine kinase.
Binding assays used specific radioligands (tritiated, iodinated) with non-radioactive competitive displacement ligands in agonist or antagonist protocols (as indicated) and various reference compounds and inhibitors to titrate specific binding to receptors and transporters. Most enzyme assays (CYPs, kinases, phosphatases, proteases, HDACs) used recombinant protein and specific substrates (fluorescence mostly, some colorimetric and radioactive) and inhibitors, followed by a biochemical separation of substrate and product. All assays for the biochemical HTS were initially run in duplicate at a single concentration (10 uM for CYP450 assays and 25 uM for all others). Assay-chemical combinations meeting a pre-defined threshold (e.g., 30% inhibition and other criteria defined below) were then run in singleton concentration-response format with maximum concentration of 20 uM for CYPs and 50 uM for all others. Each assay was run with positive and negative controls, and concurrent controls on every plate. The follow-up (secondary) screen tested active chemical-pairs in concentration series, as well as a few additional assays not tested in the primary screen, some selected negative inactives, and several cases re-run in the concentration series for confirmatory purposes.

human Raf-1 Proto-Oncogene, serine/threonine Kinase (RAF1), RAF1 (gene 5894), sequence (P04049 whole entry, looked up): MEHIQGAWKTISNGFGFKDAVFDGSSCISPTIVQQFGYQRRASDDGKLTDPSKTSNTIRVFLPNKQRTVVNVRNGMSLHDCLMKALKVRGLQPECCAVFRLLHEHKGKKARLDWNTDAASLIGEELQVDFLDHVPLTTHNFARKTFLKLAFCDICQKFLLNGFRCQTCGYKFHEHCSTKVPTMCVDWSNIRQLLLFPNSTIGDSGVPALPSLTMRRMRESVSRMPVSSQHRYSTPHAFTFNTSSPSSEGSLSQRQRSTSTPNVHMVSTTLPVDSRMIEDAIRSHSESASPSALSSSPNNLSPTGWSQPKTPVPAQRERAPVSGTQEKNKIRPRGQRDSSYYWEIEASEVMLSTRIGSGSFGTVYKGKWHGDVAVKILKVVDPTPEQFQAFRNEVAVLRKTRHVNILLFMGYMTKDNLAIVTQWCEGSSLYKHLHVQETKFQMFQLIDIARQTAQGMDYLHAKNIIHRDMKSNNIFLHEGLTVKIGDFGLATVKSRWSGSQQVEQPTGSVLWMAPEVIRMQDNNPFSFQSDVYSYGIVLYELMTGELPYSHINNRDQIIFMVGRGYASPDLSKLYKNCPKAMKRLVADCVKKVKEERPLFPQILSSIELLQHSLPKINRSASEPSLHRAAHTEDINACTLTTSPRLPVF

| Compound | outcome | AC50 |
| --- | --- | --- |
| CCOC(=O)COc1cc(-n2ncc(C(F)(F)F)c(C)c2=O)c(F)cc1Cl | inactive | – |
| O=C(c1ccc(O)cc1O)c1ccc(O)cc1O | inactive | – |
| Cc1ncc([C@@H](CCCCCCc2ccc3c(n2)NCCC3)CC(=O)O)cn1 | inactive | – |
| Cc1cc2c(cc1C(F)(F)F)N(C(=O)Nc1ccc(Oc3cccnc3C)nc1)CC2 | – | 6.86 µM (active) |
| CCCCC(CC)CN1C(=O)C2C3C=CC(C3)C2C1=O (stereo not drawn) | inactive | – |
| CC/C(=C(/CC)c1ccc(O)cc1)c1ccc(O)cc1 | inactive | – |
| O=C(O)Cc1cc(I)c(Oc2ccc(O)c(I)c2)c(I)c1 | inactive | – |
| NCCO | inactive | – |
| Clc1nc(Cl)c(Cl)c(Cl)c1Cl | inactive | – |
| Cc1cc(CCN2CCN(c3nsc4ccccc34)CC2)cc2c1NC(=O)CC2(C)C | inactive | – |
| CC(C)(C)[C@@H](O)[C@@H](Cc1ccc(Cl)cc1)n1cncn1 | inactive | – |
| COC(=O)c1c(Cl)nn(C)c1S(=O)(=O)NC(=O)Nc1nc(OC)cc(OC)n1 | inactive | – |
| CN(C)c1ccc(N=NS(=O)(=O)O)cc1 | inactive | – |
| O=C(O)c1ccccc1C(c1ccc(O)cc1)c1ccc(O)cc1 | inactive | – |
| CN1C(=O)N(c2ccccc2Br)Cc2cnc(Nc3ccc4c(c3)OCC(CO)O4)nc21 (stereo not drawn) | – | 0.00359 µM (active) |
| O=C(O)CCCCC(=O)O | inactive | – |
| CC[C@H](c1ccc(O)cc1)[C@@H](CC)c1ccc(O)cc1 | – | 38.5 µM (active) |
| O=C(O)c1cc(N=Nc2ccc(S(=O)(=O)Nc3ccccn3)cc2)ccc1O | inactive | – |
| O=C(OCCCCCOC(=O)c1ccccc1)c1ccccc1 | inactive | – |

| Compound | outcome | AC50 |
| --- | --- | --- |
| Cc1ccc2ncccc2c1 | inactive | – |
| FC(F)(F)C(F)(F)C(F)(F)C(F)(F)C(F)(F)C(F)(F)CCI | inactive | – |
| COC(=O)CCCCC(=O)OC | inactive | – |
| c1ccc2ncccc2c1 | inactive | – |
| COc1ccc(/C=C/S(=O)(=O)NC(=O)c2ccc(C)cc2Cl)cc1 | inactive | – |
| CC(C)CCCCCCc1ccc(O)cc1 | inactive | – |
| O=C(O)c1cccc(N(Cc2cccnc2)c2ccc(OC(F)F)c(OC(F)F)c2)c1 | inactive | – |
| N[C@@H](Cc1cc(I)c(Oc2ccc(O)c(I)c2)c(I)c1)C(=O)O | inactive | – |
| Clc1cc(Cl)c2c(c1)N=C1CCCCCN1C2 | inactive | – |
| CCO[Si](CCCNC(N)=O)(OCC)OCC | inactive | – |
| Cc1ccc(N)cc1O | inactive | – |
| O=C(O)Cc1cc(I)c(Oc2cc(I)c(O)c(I)c2)c(I)c1 | inactive | – |
| C[C@@H]1C[C@H]2[C@@H]3CCC4=CC(=O)C=C[C@]4(C)[C@@]3(F)[C@@H](O)C[C@]2(C)[C@@]1(O)C(=O)COP(=O)(O)O | inactive | – |
| Cn1c(=O)cc(Oc2ccc(F)cc2F)c2cnc(NCC(C)(C)O)nc21 | inactive | – |
| C#CC(O)C(CC)CCCC (stereo not drawn) | inactive | – |
| S=C(S)NCCNC(=S)S.[Mn+2].[S-]C([S-])=NCCN=C([S-])[S-].[Zn+2] | inactive | – |
| COc1ccc2sc(C(=O)Nc3nnn[nH]3)c(OC(C)C)c2c1 | – | 25 µM (active) |
| CCCCCCCCCCCCc1ccccc1S(=O)(=O)O | – | 26 µM (active) |
| CCc1c(C(=O)NN2CCCCC2)nn(-c2ccc(Cl)cc2Cl)c1-c1ccc(Br)cc1 | inactive | – |
